The values that follow come from PubChem BioAssay (Tox21).

The structures appear in SMILES notation. A number with no mark means an inactive call. Records with an inconclusive call do not appear. Active and inactive are the calls of the source. Unless noted, calls come from the whole dose curve.

Test [1] in a line: Nuclear factor erythroid 2-related factor 2/antioxidant responsive element (Nrf2/ARE) small molecule agonists: qHTS cell viability counter screen in human keratinocytes (AID 1919968; active = well fitted curve in the direction sought with a large enough effect in the repeat runs; an effect the other way counts as inactive or inconclusive; note: nearly all actives have a fitted effect of over 55% in size). The procedure, abridged: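 Stably transfected HaCaT (KeratinoSens), 1,500/well. Test agents in DMSO were applied for 23 h, 37 C/5% CO2. CellTiter-Fluor was incubated 1 h before the fluorescence read.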
(In general: qHTS replaces the single test concentration by a dilution series.)

A short description of test [2]: Nuclear factor erythroid 2-related factor 2/antioxidant responsive element (Nrf2/ARE) small molecule agonists: luciferase reporter gene qHTS assay in human keratinocytes (AID 1919969). Note: nearly all actives have a fitted effect of over 35% in size. Note: potency is the fitted concentration of half-maximal effect. In general terms: Reporter assays use an easily measured gene product as a stand-in for the process of interest.
Test [3] has as its target Gonadotropin-releasing hormone receptor (Homo sapiens) (UniProt P30968). Put plainly: Human gonadotropin-releasing hormone receptor (GnRHR) small molecule agonists, calcium flux assay in GnRHR-HEK293 cells (AID 1920063). Note: nearly all actives have a fitted effect of over 35% in size. The procedure, abridged: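 Stable human GnRHR HEK293 line. 18 h plating, then calcium dye for 1 h at 37 C. Agonist-mode compound addition from DMSO stocks; fluorescence monitored 3 min.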
A general note: A change in cytosolic calcium serves as a functional read-out for many receptors and channels.

For test [4], the target named is KiSS-1 receptor (Homo sapiens) (UniProt Q969F8). Put plainly: Human kisspeptin (KISS1R) small molecule agonists, calcium flux assay in KISS1R-HEK293 cells (AID 1920064; active = well fitted curve in the direction sought with a large enough effect in the repeat runs; an effect the other way counts as inactive or inconclusive). An outline of the steps:
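After overnight (18 h) culture at 37 C/5% CO2, human KISS1R-HEK293 cells received calcium dye for 1 h, then test compound; emission at 540 nm (excitation 480 nm) was tracked for 3 min.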

Test [5] is described as follows: G protein-coupled receptor (GPCR) small molecule agonists, calcium flux assay: HEK293 wild type cell line counter screen (AID 1920065). The procedure, abridged:
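Following 18 h incubation at 37 C/5% CO2, plates got calcium dye for 1 h; compounds, ATP or DMSO were then pinned in and fluorescence followed kinetically (480/540 nm).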

A short description of test [6]: p53 small molecule agonists, cell-based qHTS assay with human liver microsomes: qHTS cell viability counter screen (AID 1963579). Note: nearly all actives have a fitted effect of over 45% in size. The procedure, abridged: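 Metabolic activation used human liver microsomes and NADPH, both 0.5 mg/mL final, over 16 hours at 37 C on p53RE-bla cells (4,000/well). Cytotoxicity measured by CellTiter-Glo luminescence, 30 min at room temperature.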

Test [7] in a line: p53 small molecule agonists, cell-based qHTS assay with rat liver microsomes: qHTS cell viability counter screen (AID 1963580). Note: nearly all actives have a fitted effect of over 45% in size. The procedure, abridged:
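After the beta-lactamase ratio was read, CellTiter-Glo was added to the same wells and luminescence measured at 30 min; cells had been treated 16 h at 37 C with compounds, rat liver microsomes and NADPH (0.5 mg/mL final each).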

Test [8] is described as follows: p53 small molecule agonists, cell-based qHTS assay: qHTS cell viability counter screen (AID 1963581). Note: nearly all actives have a fitted effect of over 45% in size. The procedure, abridged: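 qHTS counter screen: 16 h compound exposure at 37 C of p53RE-bla HCT-116 cells (4,000 per well, seeded 5 h prior), cell viability by ATP luminescence.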
Test [9] concerns the target 5-hydroxytryptamine receptor 2A (Homo sapiens) (UniProt P28223). Description: 5-hydroxytryptamine receptor 2A (HTR2A) small molecule antagonists, cell-based qHTS assay (AID 1963586). Note: nearly all actives have a fitted effect of over 45% in size. An outline of the steps:
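CHO cells stably expressing human HTR2A were plated for 18 h at 37 C, then loaded with calcium dye for 1 h. Compounds were preincubated 5 min at room temperature before DOI (4 nM solution) was added. Kinetic fluorescence was read for 3 min.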

Test [10] shares this target. Description: 5-hydroxytryptamine receptor 2A (HTR2A) small molecule agonists, cell-based qHTS assay (AID 1963587). Note: nearly all actives have a fitted effect of over 30% in size. The procedure, abridged:
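CHO cells stably expressing human HTR2A, plated 18 h, loaded with calcium dye 1 h at 37 C. Agonist mode: compounds added and intracellular calcium fluorescence recorded kinetically for 2 min at 1 sec intervals.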

Test [11] deals with Muscarinic acetylcholine receptor M1 (Homo sapiens) (UniProt P11229). Description: Cholinergic receptor muscarinic 1 (CHRM1) small molecule antagonists, cell-based qHTS assay (AID 1963588). Note: nearly all actives have a fitted effect of over 40% in size. Note: potency is the fitted concentration of half-maximal effect. An outline of the steps: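 Compounds were tested at 15 concentrations in three independent runs. Dye-loaded CHRM1-CHO cells were exposed 5 min at room temperature before stimulation by acetylcholine added at 50nM. Intracellular calcium was read kinetically on FDSS for 3 min.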
Sequence of Muscarinic acetylcholine receptor M1 (Homo sapiens) (P11229 whole entry, looked up): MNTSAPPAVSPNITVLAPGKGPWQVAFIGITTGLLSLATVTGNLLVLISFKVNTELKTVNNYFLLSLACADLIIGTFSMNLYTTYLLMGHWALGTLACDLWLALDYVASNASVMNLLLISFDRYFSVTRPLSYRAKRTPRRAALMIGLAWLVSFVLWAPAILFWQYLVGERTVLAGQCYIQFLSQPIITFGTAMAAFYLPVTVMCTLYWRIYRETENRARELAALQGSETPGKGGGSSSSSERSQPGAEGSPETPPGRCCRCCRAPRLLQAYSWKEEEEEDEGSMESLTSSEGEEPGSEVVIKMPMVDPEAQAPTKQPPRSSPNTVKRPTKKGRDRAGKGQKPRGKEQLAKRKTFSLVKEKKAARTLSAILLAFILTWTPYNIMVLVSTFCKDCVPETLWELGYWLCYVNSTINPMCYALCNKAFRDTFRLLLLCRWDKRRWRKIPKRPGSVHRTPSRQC

Test [12] in a line: cAMP Responsive Elements (CRE) small molecule agonists, cell-based qHTS assay (AID 1963590). An outline of the steps: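 Test agents in DMSO were incubated 3 h at 37 C/5% CO2 with CRE-bla HEK 293T cells seeded 18 h earlier; LiveBLAzer B/G FRET substrate was added and read after 2 h at room temperature.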
Test [13] in a line: cAMP Responsive Elements (CRE) small molecule antagonists, cell-based qHTS assay (AID 1963591; active = well fitted inhibition curve with a large enough effect in the signal ratio in the repeat runs, not every such curve was filed as active; the % refers to the signal ratio). An outline of the steps: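 Reporter line CRE-bla HEK 293T in dialyzed-FBS DMEM; cells preincubated 18 h, treated 3 h with compound plus NKH477 (0.25 uM final); LiveBLAzer FRET, 2 h RT.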
Test [14] addresses Beta-2 adrenergic receptor (Homo sapiens) (UniProt P07550). Description: Adrenergic beta2 receptor (ADRB2) small molecule antagonists, cell-based qHTS assay (AID 1963592). Note: series mostly up to about 92 µM; nearly all actives have a fitted effect of over 50% in size. An outline of the steps:
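Assay format: CHO-ADRB2 cells, 18-20hr seeding at 37C/5% CO2, then compound plus 1nM isoproterenol agonist mix for 0.5hr RT. Homogeneous time-resolved fluorescence cAMP detection after 1hr, expressed as 665/615 nm ratio.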

For test [15] the target is unchanged. Put plainly: Adrenergic beta2 receptor (ADRB2) small molecule agonists, cell-based qHTS assay (AID 1963593).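 Note: CHO cells stably overexpressing human ADRB2.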 An outline of the steps: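 CHO cells stably over-expressing ADRB2 were plated overnight at 37C, then dosed with compounds plus a stimulation mix containing 100uM IBMX and 25uM Ro-20-1724 for 0.5hr at room temperature. cAMP was measured by HTRF competition, 1hr.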

The target of test [16] is D(2) dopamine receptor (Homo sapiens) (UniProt P14416). Description: Dopamine D2 receptor (DRD2) small molecule agonists, cell-based qHTS assay (AID 1963594). Note: nearly all actives have a fitted effect of over 35% in size. An outline of the steps: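 HEK293 cells stably expressing human DRD2, pre-treated with PDE inhibitor Ro20-1724 (0.1 mM final) and compound 10 min at room temperature, then stimulated with NKH477 (200nM […]) for 30 min. cAMP read by HTRF (665/620 nm).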
Sequence of D(2) dopamine receptor (Homo sapiens) (P14416 whole entry, looked up): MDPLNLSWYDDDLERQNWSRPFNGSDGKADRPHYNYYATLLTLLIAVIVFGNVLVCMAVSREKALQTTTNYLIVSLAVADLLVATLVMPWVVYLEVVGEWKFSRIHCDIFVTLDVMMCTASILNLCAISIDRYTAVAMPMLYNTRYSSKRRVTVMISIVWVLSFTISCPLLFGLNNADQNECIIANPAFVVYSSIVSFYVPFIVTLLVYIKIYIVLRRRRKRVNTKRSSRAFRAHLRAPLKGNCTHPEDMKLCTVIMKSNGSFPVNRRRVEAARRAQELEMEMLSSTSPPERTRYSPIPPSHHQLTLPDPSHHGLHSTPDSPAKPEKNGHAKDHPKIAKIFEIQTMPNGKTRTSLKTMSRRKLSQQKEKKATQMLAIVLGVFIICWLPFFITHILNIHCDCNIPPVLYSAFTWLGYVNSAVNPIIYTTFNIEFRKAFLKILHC

The target is the same in test [17]. Description: Dopamine D2 receptor (DRD2) small molecule antagonists, cell-based qHTS assay (AID 1963595; active = well fitted inhibition curve with a large enough effect in the signal ratio in the repeat runs, with a control signal flat; the % refers to the signal ratio). The procedure, abridged: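 Antagonism was scored as restored cAMP in HEK293-DRD2 cells. These cells were stimulated with 200 nM NKH477 and 12 nM quinpirole for 30 min at room temperature, in the presence of 0.1 mM Ro20-1724.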
Test [18] concerns the target Muscarinic acetylcholine receptor M1 (Homo sapiens) (UniProt P11229). Put plainly: Cholinergic receptor muscarinic 1 (CHRM1) small molecule agonists, cell-based qHTS assay (AID 1963589). Note: nearly all actives have a fitted effect of over 35% in size. An outline of the steps: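 Kinetic fluorescence (1 s intervals) of calcium-sensitive dye in human M1 CHO cells after compound addition; cells pre-incubated 18 h at 37 C/5% CO2 and dye-loaded 1 h.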

Sequence of 5-hydroxytryptamine receptor 2A (Homo sapiens) (P28223 whole entry, looked up): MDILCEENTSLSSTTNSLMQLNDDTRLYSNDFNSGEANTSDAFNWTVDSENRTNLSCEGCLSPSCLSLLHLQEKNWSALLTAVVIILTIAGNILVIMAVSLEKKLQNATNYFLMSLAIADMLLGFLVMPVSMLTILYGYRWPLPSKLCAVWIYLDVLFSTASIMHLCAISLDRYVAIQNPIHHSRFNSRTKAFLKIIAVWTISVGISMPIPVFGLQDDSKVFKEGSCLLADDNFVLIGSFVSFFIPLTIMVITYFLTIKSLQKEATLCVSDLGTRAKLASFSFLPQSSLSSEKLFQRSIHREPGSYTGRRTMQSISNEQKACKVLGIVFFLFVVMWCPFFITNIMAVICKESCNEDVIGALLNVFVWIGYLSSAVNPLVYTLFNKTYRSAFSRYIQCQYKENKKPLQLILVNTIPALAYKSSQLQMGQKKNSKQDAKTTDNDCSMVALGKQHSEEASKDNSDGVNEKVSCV
Sequence of Beta-2 adrenergic receptor (Homo sapiens) (P07550 whole entry, looked up): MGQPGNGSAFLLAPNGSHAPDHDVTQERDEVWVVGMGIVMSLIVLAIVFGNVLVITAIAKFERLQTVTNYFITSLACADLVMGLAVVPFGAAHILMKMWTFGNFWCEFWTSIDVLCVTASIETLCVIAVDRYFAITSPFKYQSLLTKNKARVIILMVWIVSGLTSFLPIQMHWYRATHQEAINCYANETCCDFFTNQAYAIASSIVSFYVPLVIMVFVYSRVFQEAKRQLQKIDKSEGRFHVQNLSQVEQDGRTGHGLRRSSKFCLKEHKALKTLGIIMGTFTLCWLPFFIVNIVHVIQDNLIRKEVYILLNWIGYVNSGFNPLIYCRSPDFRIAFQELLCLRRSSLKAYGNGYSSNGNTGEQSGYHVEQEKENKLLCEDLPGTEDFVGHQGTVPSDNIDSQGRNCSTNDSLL
Sequence of KiSS-1 receptor (Homo sapiens) (Q969F8 whole entry, looked up): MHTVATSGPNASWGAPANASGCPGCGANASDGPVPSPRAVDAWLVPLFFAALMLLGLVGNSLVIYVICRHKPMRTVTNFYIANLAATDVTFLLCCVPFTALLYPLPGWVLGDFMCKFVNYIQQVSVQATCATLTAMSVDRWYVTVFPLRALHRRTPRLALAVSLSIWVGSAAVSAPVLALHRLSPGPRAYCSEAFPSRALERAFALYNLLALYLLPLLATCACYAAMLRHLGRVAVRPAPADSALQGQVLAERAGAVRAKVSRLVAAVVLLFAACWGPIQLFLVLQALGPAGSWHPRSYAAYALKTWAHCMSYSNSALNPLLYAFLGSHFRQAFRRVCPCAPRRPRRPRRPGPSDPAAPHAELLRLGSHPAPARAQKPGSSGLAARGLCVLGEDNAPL
Sequence of Gonadotropin-releasing hormone receptor (Homo sapiens) (P30968 whole entry, looked up): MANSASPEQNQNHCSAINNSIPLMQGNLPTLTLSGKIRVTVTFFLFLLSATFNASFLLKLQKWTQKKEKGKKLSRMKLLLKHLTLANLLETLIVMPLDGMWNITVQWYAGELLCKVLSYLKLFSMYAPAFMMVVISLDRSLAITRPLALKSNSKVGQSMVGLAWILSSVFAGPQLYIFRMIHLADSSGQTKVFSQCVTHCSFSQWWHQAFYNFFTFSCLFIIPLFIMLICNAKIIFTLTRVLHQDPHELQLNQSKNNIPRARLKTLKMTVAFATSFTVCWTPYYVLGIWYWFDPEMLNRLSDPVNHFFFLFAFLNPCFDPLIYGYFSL

As to `CCCCNc1ccc(C(=O)OCCN(CC)CC)cc1`, the Potency entry in test [1], in test [2], in test [3], in [4], in test [5] and in [6] was “inactive” each time. Moreover, the Potency result in test [7], in [8], in [9], in test [10], in test [12] and in [13] was “inactive” throughout. Further, the Potency result in [14], in test [15], in [16] and in [17] was “inactive” in each case. For the same compound, the Potency in [11] was 3.26 µM (active).

On to `CC(CO)(CO)[N+](=O)[O-]`, for which the Potency result in test [1], in [2], in test [3], in test [4], in [5] and in test [6] was “inactive” in each case. Besides, the Potency result in test [7], in test [8], in [9], in test [10], in [11] and in [12] was “inactive” in each case. Also, the Potency result in test [13], in test [14], in test [15], in test [16] and in test [17] was “inactive” each time.

Regarding `NNc1nc(-c2ccccc2)cs1`, the Potency result in test [1], in [3], in test [4], in [5], in test [6] and in test [7] was “inactive” throughout. The Potency result in test [8], in [9], in test [10], in test [11], in test [18] and in [14] was “inactive” each time. Moreover, the Potency result in test [16] and in test [17] was “inactive” in each case. For the same compound, the Potency in test [2] was 62.9 µM (active).

As for `CCCCCCCOC(=O)CCC`, the Potency result in test [1], in test [2], in test [3], in test [4], in [5] and in test [6] was “inactive” throughout. For the same compound, the Potency result in test [7], in [8], in test [9], in test [10], in test [11] and in [18] was “inactive” in each case. In addition, the Potency entry in test [14], in test [16] and in [17] was “inactive” each time.

`COC(=O)CC(C)=O`: the Potency result in test [1], in test [2], in [3], in test [4], in test [5] and in test [6] was “inactive” in each case. In addition, the Potency entry in test [7], in [8], in test [9], in test [10], in test [11] and in [12] was “inactive” each time. Further, the Potency result in test [14], in test [16] and in test [17] was “inactive” throughout.

For `C#CC(O)C(CC)CCCC` (centres undefined), the Potency entry in test [1], in test [2], in [3], in test [4], in test [5] and in [6] was “inactive” in each case. The Potency result in test [7], in [8], in [9], in [10], in [11] and in [12] was “inactive” each time. In addition, the Potency entry in [13], in [14], in test [15], in test [16] and in test [17] was “inactive” throughout.

For `NCCCCCCNCCCCCCN`, the Potency result in test [1], in test [2], in [3], in test [4], in [5] and in test [6] was “inactive” in each case. Besides, the Potency entry in test [7], in test [8], in test [9], in test [10], in test [18] and in test [12] was “inactive” throughout. The Potency result in [13], in [14] and in test [17] was “inactive” throughout.

Regarding `Cc1oc(=O)oc1CN1CCN(c2cc3c(cc2F)c(=O)c(C(=O)O)c2n3C(C)S2)CC1` (centres undefined), the Potency result in test [1], in test [2], in test [3], in test [4], in [5] and in test [6] was “inactive” throughout. The Potency result in test [7], in test [8], in test [9], in test [10], in [11] and in [18] was “inactive” in each case. In addition, the Potency entry in test [16] is “inactive”.
